# From PubChem BioAssay AID686979 (National Center for Advancing Translational Sciences (NCATS), 2013)
# Several values for one entry are separate records, joined by “and”; a condition that tells them apart may be missing. Identical values can stand only once. Hit rate of the full screen: of about 420,000 compounds, about 50,000 (12%) were called active. Another 26% or so got no clear call; they are omitted. The sample holds actives, similar compounds and a random draw of the others, so the mix is not that of the screen. Calls follow the shape of the dose curve; as a rule, active = well fitted inhibition curve with a large enough effect; inconclusive = small, poorly fitted or top-dose-only effect; inactive = flat fitted curve, though single readings scatter.
# Experiment: qHTS for Inhibitors of human tyrosyl-DNA phosphodiesterase 1 (TDP1): qHTS in cells in presence of CPT; also: nearly all actives have a fitted effect of over 55% in size
# Conditions: chicken DT40 Tdp1-/-;hTDP1 cells + 20 nM CPT, ATP luminescence, 48 h; series mostly up to 46.2 µM; activity change, negative = growth inhibition: at the top concentration
# How it was run: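 Cell growth measured by CellTiter-Glo luminescence after a minimum 48 h, 37 C compound exposure with 20 nM CPT in Tdp1-knockout DT40 cells stably expressing hTDP1, seeded 400/well; qHTS titration format.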
# % is scaled to controls: 0 for no effect and ±100 for the full control effect; potency is read from the fitted curve at half-maximal effect.
Structure (SMILES),"activity change, negative = growth inhibition",Potency
COc1ccc(C(C)NC(=S)NC2CCCCC2)cc1OC (stereo not given),-15.6% (inactive),–
CN1CCC(OC(=O)COc2ccc(Cl)cc2Cl)CC1,2.57% (inactive),–
Cc1c(/C=N\NC(=O)c2cc3ccccc3o2)c2ccccc2n1C,–,3.66 µM (active)
CCC(Sc1nc2n[nH]c(C)c2c(=N)n1-c1ccccc1Cl)C(=O)N(CC)CC (stereo not given),–,18.4 µM (active)
Cc1c(C)n(Cc2ccc(Cl)cc2)c2ccc(C(=O)N3CCN(c4ccccc4F)CC3)cc12,–,18.4 µM (active)
O=C(Cn1ccc2cc(S(=O)(=O)N3CCCC3)ccc21)NCc1ccccc1,-16.2% (inactive),–
CCOc1ccc(C2C(C(=O)O)c3ccccc3C(=O)N2CCN2CCOCC2)cc1 (stereo not given),-11.6% (inactive),–
COc1cc(OC)cc(-c2nc3ccccc3c(=O)n2NC(=O)c2cccnc2Cl)c1,17.5% (inactive),–
COc1ccc(CC(=O)NC2CCSc3ccccc32)cc1OC (stereo not given),-18.5% (inactive),–
O=c1[nH][nH]c(=O)c2cc(N3CCCC3)ccc12,5.12% (inactive),–
COCc1[nH]nc2c1C(C1C=CCCC1)C(C#N)=C(N)O2 (stereo not given),–,13 µM (active)
O=C(Cc1c(O)c2ccccc2[nH]c1=O)NCc1ccccc1,1.16% (inactive),–
Cc1ccc2c(c1)N(CC(=O)N1CCCC(C)C1)C(=O)CO2 (stereo not given),2.29% (inactive),–
COC(=O)c1ccc(N2CCOCC2)c(NC(=O)c2ccc(Br)o2)c1,0.879% (inactive),–
Cc1ccc2c(NC(=O)C3CC3)cccc2n1,-3.12% (inactive),–
Cc1nnc(SCC(=O)Nc2ccc(S(=O)(=O)Nc3ccc(Cl)nn3)cc2)s1,-11.3% (inactive),–
Cc1ccc(NC(=O)N2CCC(C(=O)NCc3ccc(F)cc3)CC2)cc1,-17.6% (inactive),–
N#CCCN(C(=S)Nc1ccc(Cl)c(Cl)c1)C1CCCCC1,-10.7% (inactive),–
CCCCc1ccc(S(N)(=O)=O)cc1,0.496% (inactive),–
COCCCNc1nc2ccccc2nc1NS(=O)(=O)c1ccc(F)cc1,-6.29% (inactive),–
O=C(CSc1nc2[nH]ncc2c(=O)[nH]1)Nc1ccc(F)cc1,-14.2% (inactive),–
O=C(CCC(=O)n1ncc2ccccc21)NCc1ccccc1Cl,-1.16% (inactive),–
COc1cccc(/C=C/C(=O)OCC(=O)N2CCCc3ccccc32)c1,10.1% (inactive),–
O=C(Oc1cccnc1)c1cc2ccccc2oc1=O,-3.36% (inactive),–
COc1ccc(S(=O)(=O)N2CCOCC2)cc1NC(=O)CC1CC2CCC1C2 (stereo not given),-25.8% (inactive),–

Structure (SMILES),"activity change, negative = growth inhibition",Potency
COc1ccccc1C(=O)N/C(=C/c1ccc2c(c1)OCO2)C(=O)Nc1cccc(C(=O)O)c1,-15.3% (inactive),–
CCc1cc2c(NC3CCCC3)ncnc2s1,–,7.31 µM (active)
Cc1nc(NCCN)c(C#N)c2c1COC(C)(C)C2,-10.5% (inactive),–
Cc1ccc2c(N)c(C(=O)c3ccccc3)sc2n1,-24.8% (inactive),–
CC(C)CC(=O)N1CCN(Cc2cccc(Cl)c2)CC1,-20.1% (inactive),–
CCn1c(=O)c2cc(C(=O)Nc3cccc(C(C)=O)c3)sc2c2ccccc21,-18.9% (inactive),–
Cc1cccc(Cn2c(SCCO)nc3c2c(=O)n(C)c(=O)n3C)c1,–,25.9 µM (active)
COC(=O)c1ccc(OC)c(Cn2c(=O)n(Cc3ccccc3)c(=O)c3c2c2cc(OC)ccc2n3C)c1,-27.3% (inactive),–
COc1ccccc1NS(=O)(=O)c1ccc(C(=O)N2CCN(c3ccccc3O)CC2)cc1,–,18.4 µM (active)
CCOc1cc(NC(=S)NCc2ccco2)c(OCC)cc1NC(=O)c1ccco1,-16.1% (inactive),–
CC(C)Nc1nnc(SC(C)C(=O)N(C)C2CCCCC2)s1 (stereo not given),-9.32% (inactive),–
CCOc1ccc(N2C(=O)Nc3ccccc3C2(O)C(=O)NCc2ccco2)cc1 (stereo not given),-10.1% (inactive),–
COc1ccc(/C=N/n2nnnc2N)cc1OC,18.6% (inactive),–
COc1ccc2c(c1)CCCO[C@]21O[C@H](CCO)C[C@H](O)[C@H]1O,-1.84% (inactive),–
CN(C)c1ccc(/C=N/N(Cc2ccccc2)c2ccccc2)cc1,5.33% (inactive),–
Cc1ccc2c(c1)-c1c(cnn1CC(=O)Nc1ccccc1C#N)CO2,-15.2% (inactive),–
Cc1nnc(SCc2cc(=O)c3cc(F)ccc3[nH]2)n1C,10% (inactive),–
Cc1cccc(OCC(=O)Nc2ccccc2F)c1,-10.9% (inactive),–
CCS(=O)(=O)N1CCCC(C(=O)NCc2ccc(C)cc2)C1 (stereo not given),-12.6% (inactive),–
CC(C)(C)c1ccccc1NC(=O)CN1C(=O)NC2(CCCC2)C1=O,-1.6% (inactive),–
CC1CC(NC(=O)/C(C#N)=C/c2ccc[nH]2)CC(C)(C)C1 (stereo not given),–,0.0184 µM (active)
Cc1ccc(S(=O)(=O)N2CCN(c3ncnc4ccccc34)CC2)cc1,–,461 nM (active) and 1.58 µM (active)
CC(C)C1=CC2=CC[C@H]3[C@](C)(C(=O)O)CCC[C@]3(C)C2CC1 (stereo not given in full),26.1% [at 9.04 µM] (inactive),–
Cn1c(=O)[nH]c(=O)c2c1[nH]c(=S)n2Cc1ccccc1,-2.11% (inactive),–
Cc1ccc(-c2cc(N)n(Cc3cccc(Cl)c3)n2)cc1,-22.3% (inactive),–

Structure (SMILES),"activity change, negative = growth inhibition",Potency
O=C(c1ccc(N2CCCC2=O)cc1)N1CCN(c2ccc(C(F)(F)F)cc2[N+](=O)[O-])CC1,–,3.66 µM (active)
CC(=O)Nc1ccc(C(=O)NNC(=O)CCCCC(=O)NNC(=O)c2ccc(NC(C)=O)cc2)cc1,-3.53% (inactive),–
CC1CN/C(=C\C(=O)c2ccc(Br)cc2)C(=O)N1 (stereo not given),-28% (inactive),–
O=c1cc(O)c(-c2cccc(C(F)(F)F)c2)c(Cl)[nH]1,-0.16% (inactive),–
CC1=C(c2ccc(C)cc2)S(=O)(=O)NC1=NCCCN1CCN(c2cc(C)ccc2C)CC1,–,4.61 µM (active)
COc1ccc(-n2nc(C(=O)NCC(=O)N3CCCCCC3)c3ccccc3c2=O)cc1Cl,–,18.4 µM (active)
Oc1ccc(N=Cc2sc3ccccc3c2Cl)cc1,–,13 µM (active)
CCOc1cc2[nH]c(=O)n(Cc3ccc(C(=O)NCCN(CC)CC)cc3)c(=O)c2cc1OCC,-21.8% (inactive),–
CN(C)C(=O)c1ccc2c(c1)C1C3CCC(C3)C1C(c1ccccc1)N2 (stereo not given),–,16.4 µM (active)
S=C(NCc1ccc(Cl)cc1)NC1CCCCC1,-20.8% (inactive),–
CC(C#N)OC(=O)c1cccnc1SCC(=O)Nc1ccc2c(c1)OCO2 (stereo not given),14.5% (inactive),–
O=C(/C=C/c1ccc(F)cc1)NCCNC(=O)/C=C/c1ccc(F)cc1,-1.15% (inactive),–
CCN(CC(=O)Nc1cc(Cl)ccc1C)C(=O)Cn1c(=O)cnc2ccccc21,18.2% (inactive),–
O=C(CN1CCN(c2ccccn2)CC1)Nc1ccc(Br)cc1,-23.7% (inactive),–
COc1ccc(OCCCn2c(C3CC(=O)N(c4ccc(F)cc4)C3)nc3ccccc32)cc1 (stereo not given),–,18.4 µM (active)
COc1cc(OC)c2c(c1Cl)OC1(C2=O)C(O)=CC(=O)CC1C (stereo not given),-20.9% (inactive),–
Cc1cccc(NC(=O)c2ccc(COc3ccccc3[N+](=O)[O-])o2)n1,-4.93% (inactive),–
COc1ccc(C(=O)COC(=O)CCCC(=O)Nc2cc(C(F)(F)F)ccc2Cl)cc1,-17.6% (inactive),–
COc1ccccc1NC(=O)CSc1nnc(Cn2nnc(-c3ccccc3)n2)n1-c1ccccc1,–,18.4 µM (active)
O=c1/c(=C/c2ccc(CNS(=O)(=O)c3ccccc3)o2)sc2n1CCN=2,-26.8% (inactive),–
CC(C)(C)C(=O)Nc1c(Br)c(C2CC2)nn1-c1ccccc1,-3.25% (inactive),–
O=C(CSc1nnc(-c2cccs2)n1-c1ccccc1)NCc1ccco1,2.07% (inactive),–
O=C(Cc1ccccc1)Nc1ccc(NC(=O)c2cccnc2)cc1,-28% (inactive),–
COc1ccccc1N(C)S(=O)(=O)c1ccc(C(=O)N2CCC(C(N)=O)CC2)cc1,-21% (inactive),–
CC(C)(C)c1ccc(SCCc2ccncc2)cc1,–,18.4 µM (active)

Structure (SMILES),"activity change, negative = growth inhibition",Potency
Cc1cc(NC(=O)CSc2nnnn2-c2ccc(F)cc2)no1,-0.0128% (inactive),–
CCOc1ccc(NC(=O)CN(Cc2ccccc2)S(=O)(=O)c2ccc(Cl)cc2)cc1,-28.2% (inactive),–
NC(=O)c1ccc(N2CCCC2)nc1,7.28% (inactive),–
COc1ccc(CNC(=O)COc2cccnc2[N+](=O)[O-])cc1,-4.32% (inactive),–
COc1ccc(OCCCCN2CCC(C)CC2)cc1,-3.58% (inactive),–
CC1=C(C(=O)N(C)C)CC(CC(=O)NCCc2ccccn2)C(=O)N1CCC1=CCCCC1 (stereo not given),5.55% (inactive),–
CCN(CC)S(=O)(=O)c1ccc2nc(COC(=O)c3n[nH]c4ccccc34)[nH]c2c1,-5.88% (inactive),–
COc1ccc(S(=O)(=O)n2nc(C)c(S(=O)(=O)N3CCOCC3)c2C)cc1,-1.57% (inactive),–
Cc1ccccc1CCNC(=O)C1CCC(=O)N(Cc2ccc(Cl)cc2)C1 (stereo not given),-27.1% (inactive),–
O=C(NCCc1ccccc1)C1CC1,1.38% (inactive),–
CN(C)C(=O)c1cccc(-c2cnc3c(NC=O)cc(-c4ccc(F)cc4)cn23)c1,–,6.51 µM (active)
COCCn1c(SCC(=O)Nc2nc(C)cs2)nnc1C(C)C,-14.4% (inactive),–
CSc1nc(O)c(Cc2ccccc2)c(=O)[nH]1,-2.58% (inactive),–
Cc1cc(OCc2cc(C(=O)NCc3cc(C(C)C)no3)no2)cc(C)c1Cl,-25.7% (inactive),–
O=C1/C(=C\c2cccnc2)CN(Cc2ccccc2)C/C1=C\c1cccnc1,–,5.17 µM (active)
CCCNC(=O)c1ccc(Cl)c(Cl)c1,-22% (inactive),–
O=c1c(O)c(Br)ccc2c(Br)c(O)c(O)c(O)c12,-8.83% [at 9.04 µM] (inactive),–
O=C(/C=C/c1cccc([N+](=O)[O-])c1)NCCSCc1ccco1,-16.6% (inactive),–
Cc1cccc(C(=O)Nc2ccc(C(=O)N/N=C/c3cccc(C)n3)cc2)c1,-21.6% (inactive),–
Nc1ccccc1C(=O)NC1CCCCNC1=O (stereo not given),10.6% (inactive),–
CC(=O)N/C(=C/c1ccc(Cl)cc1)C(=O)NCCc1c[nH]c2ccccc12,-13.8% (inactive),–
COc1ccc(/C(C)=N\NC(=O)c2ccc(-c3ccccc3)cc2)c(F)c1,1.06% (inactive),–
O=C(COC(=O)Cn1[nH]c(=O)c2ccccc2c1=O)Nc1ncc(Cl)cc1Cl,-1.54% (inactive),–
COc1cccc(Nc2ncccc2C(=O)O)c1,-0.267% (inactive),–
CC(NCc1cccs1)C(=O)Nc1cc(Cl)cc(Cl)c1 (stereo not given),-1% (inactive),–
